The panel holds about 83,000 compounds, 20% with a hit somewhere; the sample as a whole holds those more often.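 Plates (96-well) were seeded with cells, treated with compound at one concentration, and incubated for 48 hours before percent growth was determined.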 Unmarked numbers belong to inactive results. Active and inactive are the calls of the source. How the source made its calls: active means growth percent below 10; inactive means the rest.

The subject of one test is CCRF-CEM leukemia. Description: NCI-60 one-dose screen, 48 h (100 = growth as untreated, 0 = no growth, -100 = all killed). The following applies: 10 µM unless noted.
As for `CCCCSc1nc(Nc2ccc(S(N)(=O)=O)cc2)c(C#N)c(-c2ccc(Cl)cc2)n1`, the growth is 95%.
On the same count and under the same terms, the figure for `COc1cc(-c2cc(-c3cccc(OCC(=O)O)c3)[nH]c(=O)c2C#N)cc(OC)c1OC` is 93.7%; for `NS(=O)(=O)c1ccc(-n2cc(-c3cccc(NC(=O)c4cc(N5CCOCC5)cc(C(F)(F)F)c4)c3)nn2)cc1` it is 93.9%; for `CC(C)(C)OC(=O)/C=C/c1cccc2c1C(=O)NC(C)(c1cc3cc(Cl)ccc3oc1=O)N2` (stereo unspecified) it is 24.2%.
On the same count and under the same terms, the figure for `O=C(Nc1ccccc1)N1CCN(c2cc(-c3cn(-c4ccccc4)nc3-c3cccc(O)c3)ccn2)CC1` is 36.8%; for `COc1ccc(C(=O)/C=C/c2cccc(Cl)c2Cl)cc1S(N)(=O)=O` it is 0.527% (active); for `COc1c(F)ccc(C(=O)Nc2ccc3nc(NC(=O)C4CCCN(S(=O)(=O)c5ccc(C#N)cc5)C4)sc3c2)c1F` (stereo unspecified) it is 92.2%.
Same read-out and setting: then `Nc1nc(-c2ccccc2)c(N=Nc2ccc([N+](=O)[O-])cc2Cl)s1`, with 78.7%; and `C=Cn1cc(C(=O)O)c(=O)c2cc(F)c(N3CCN(c4nccc(-c5nccs5)n4)CC3)cc21`, with 15.3%; and `C/C(=N\N=C1/C(=O)Nc2ccc(Cl)cc21)c1ccc2c(c1)Nc1ccccc1S2`, with 9.58% (active).
As for `NS(=O)(=O)c1ccc(-n2cc(-c3cccc(NC(=O)c4cc(Cl)cc(Cl)c4)c3)nn2)cc1`, the growth is 56.7%.
On the same count and under the same terms, then `O=C(Nc1ccc(C(F)(F)F)cc1)Nc1ccc2oc(=O)ccc2c1`, with 16.1%; and `O=c1[nH]c(=O)c2c(-c3cc4ccccc4oc3=O)ccnc2[nH]1`, with 101%.
On to `COc1cc(-c2nc3ccc(C)cc3[nH]2)ccc1OCc1nnc(-c2ccc(Br)cc2)o1`, for which the growth was 26.4%.
The same measure, in the same setting: then `Clc1cccc(N/N=C/c2c[nH]c3ccc(Br)cc23)n1`, with -14.8% (active); and `Cc1ccc([C@H]2C(C(=O)c3ccc(Cl)cc3)C3(N[C@@H]2c2ccccc2)C(=O)Nc2ccccc23)cc1` (stereo partly specified), with 14.7%.
The same measure, in the same setting: the figure for `COc1cc2c(c(OC)c1OC)C(=O)CC(c1cccc(NC(=O)c3cccc([N+](=O)[O-])c3)c1)O2` (stereo unspecified) is 11.5%; for `COc1ccc2[nH]cc(-c3nnc(N)nc3-c3c[nH]c4ncc(Br)cc34)c2c1` it is 88.9%; for `CC(C)c1ccc2c(N)c(C(=O)Nc3ccc(C(F)(F)F)cn3)sc2n1` it is 34.1%.
Still for that read-out and setting: the figure for `C=C1CC[C@@H]2[C@]3(C)COC(c4ccco4)O[C@@H]3CC[C@@]2(C)[C@@H]1C/C=C1/C(=O)OCC1OC(C)=O` (stereo partly specified) is -19.8% (active); for `CCN(CC)c1ccc(/C=N/Nc2nc(-c3ccc(Br)cc3)cs2)c(O)c1` it is 1.36% (active); for `N=C1N=C(SCc2nc3ccccc3[nH]2)NC(=O)/C1=C/c1ccc(Cl)cc1` it is 100%.
Take `CN(C)c1nc(NCCNS(=O)(=O)c2ccc(C(=O)/C=C/c3ccc(F)cc3)cc2)nc(Nc2ccc(F)cc2)n1`: the growth is 4.06% (active).
Still for that read-out and setting: then `N/C(=N\c1nc2ccccc2s1)NC(=O)Nc1ccc(Cl)cc1Cl`, with 5.6% (active).

Another test has as its system MOLT-4 leukemia. Described as above. The following applies: 10 µM unless noted.
On to `CCCCSc1nc(Nc2ccc(S(N)(=O)=O)cc2)c(C#N)c(-c2ccc(Cl)cc2)n1`, for which the growth is 52.8%.
For the molecule `COc1cc(-c2cc(-c3cccc(OCC(=O)O)c3)[nH]c(=O)c2C#N)cc(OC)c1OC`, the growth was 85.9%.
Same read-out and setting: the figure for `COc1cc(-c2ccc(/C=N/NC(=O)c3[nH]c4ccc(Br)cc4c3-c3ccccc3)o2)cc(OC)c1OC` is 77.3%.
Same read-out and setting: the figure for `CC(C)(C)OC(=O)/C=C/c1cccc2c1C(=O)NC(C)(c1cc3cc(Cl)ccc3oc1=O)N2` (stereo unspecified) is -14.6% (active); for `O=C(Nc1ccccc1)N1CCN(c2cc(-c3cn(-c4ccccc4)nc3-c3cccc(O)c3)ccn2)CC1` it is 33%; for `COc1ccc(NC(=O)Cn2c3c(sc2=O)[C@H]2[C@@H](O)[C@@H](O)[C@H](O)[C@@H]2CS3)cc1` it is 108%.
Same read-out and setting: the figure for `N#Cc1c(-c2ccccc2Cl)cc(-c2c[nH]c3ccccc23)[nH]c1=O` is 34.7%.
With `CNC(=O)c1cccc(NC(=O)c2ccc3c(c2)nnn3/C(C#N)=C/c2ccccn2)c1`, the growth was -19.2% (active).
Same read-out and setting: then `COc1c(F)ccc(C(=O)Nc2ccc3nc(NC(=O)C4CCCN(S(=O)(=O)c5ccc(C#N)cc5)C4)sc3c2)c1F` (stereo unspecified), with 62.4%; and `O=C(Cn1c2c(sc1=O)[C@H]1[C@@H](O)[C@@H](O)[C@H](O)[C@@H]1CS2)N1CCOCC1`, with 118%.
Consider `Nc1nc(-c2ccccc2)c(N=Nc2ccc([N+](=O)[O-])cc2Cl)s1`, for which the growth was 79%.
On the same count and under the same terms, the figure for `C=Cn1cc(C(=O)O)c(=O)c2cc(F)c(N3CCN(c4nccc(-c5nccs5)n4)CC3)cc21` is 1.77% (active); for `C/C(=N\N=C1/C(=O)Nc2ccc(Cl)cc21)c1ccc2c(c1)Nc1ccccc1S2` it is -1.18% (active).
The same measure, in the same setting: then `CC1=C(C(=O)c2ccccc2)C(c2cccc3ccccc23)n2c(nc3ccccc32)N1` (stereo unspecified), with 52.3%; and `C#C[C@]1(O)CC[C@H]2[C@@H]3CC=C4c5sc(-c6ccc(O)c(O)c6)nc5CC[C@]4(C)[C@H]3CC[C@@]21C`, with -48% (active).
Same read-out and setting: the figure for `O=c1[nH]c(=O)c2c(-c3cc4ccccc4oc3=O)ccnc2[nH]1` is 111%.
Take `CC1(C)CC[C@]2(C(=O)O)CC[C@]3(C)C(=CCC4[C@@]5(C)C[C@@H](O)[C@@H]6OC(c7ccccc7Br)OC[C@@]6(C)C5CC[C@]43C)C2C1` (stereo partly specified): the growth was 10.5%.
On the same count and under the same terms, the figure for `COc1cc(-c2nc3ccc(C)cc3[nH]2)ccc1OCc1nnc(-c2ccc(Br)cc2)o1` is 25%; for `Clc1cccc(N/N=C/c2c[nH]c3ccc(Br)cc23)n1` it is -20.1% (active); for `Cn1cc(-c2cc3nc(-c4cn(C)c5ncccc45)cc(N)n3n2)c2cc(Cl)ccc21` it is -45.7% (active).
With `Cn1cc(-c2nnc(N)nc2-c2c[nH]c3ccccc23)c2cccnc21`, the growth was 26.7%.
`Cc1ccc([C@H]2C(C(=O)c3ccc(Cl)cc3)C3(N[C@@H]2c2ccccc2)C(=O)Nc2ccccc23)cc1` (stereo partly specified): the growth is -26.6% (active).
As for `O=C(Cn1nc(-c2ccccc2)ccc1=O)N/N=C/c1ccc(N2CCOCC2)cc1`, the growth was 98.1%.
On the same count and under the same terms, then `COc1cc2c(c(OC)c1OC)C(=O)CC(c1cccc(NC(=O)c3cccc([N+](=O)[O-])c3)c1)O2` (stereo unspecified), with 13.9%; and `COc1ccc2[nH]cc(-c3nnc(N)nc3-c3c[nH]c4ncc(Br)cc34)c2c1`, with 70.8%.
Same read-out and setting: the figure for `CC(C)c1ccc2c(N)c(C(=O)Nc3ccc(C(F)(F)F)cn3)sc2n1` is 7.3% (active); for `C=C1CC[C@@H]2[C@]3(C)COC(c4ccco4)O[C@@H]3CC[C@@]2(C)[C@@H]1C/C=C1/C(=O)OCC1OC(C)=O` (stereo partly specified) it is 2.43% (active).
Same read-out and setting: then `CCN(CC)c1ccc(/C=N/Nc2nc(-c3ccc(Br)cc3)cs2)c(O)c1`, with 12.3%; and `N=C1N=C(SCc2nc3ccccc3[nH]2)NC(=O)/C1=C/c1ccc(Cl)cc1`, with 99.5%; and `COc1ccc(-c2c(Nn3cnnn3)no[n+]2[O-])cc1`, with 27.9%.
Regarding `CN(C)c1nc(NCCNS(=O)(=O)c2ccc(C(=O)/C=C/c3ccc(F)cc3)cc2)nc(Nc2ccc(F)cc2)n1`, the growth is -17.2% (active).
On the same count and under the same terms, then `N/C(=N\c1nc2ccccc2s1)NC(=O)Nc1ccc(Cl)cc1Cl`, with 6.86% (active).

For the origin of these results see PubChem BioAssay (NCI).
